Experimental data published in the supplement of paper PMC12494721.
Counter-ions that a name gives are not always drawn.

Key:
Conditions in all cases: incubation time: 27 h, anaerobic, 37 °C;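 for the amine columns active = adjusted P below 0.05 in both replicates with a change the same way and a mean fold change under 0.8 or over 1.25; inactive = the rest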
[1] = test system: Clostridium sporogenes DSM 1664; assay: growth (OD595) fold change vs plate DMSO controls (fold change (ratio)); higher = more growth
Method in brief: (§1)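 The reported measure is growth: the fold change against the median of DMSO controls on the plate. Absorbance at 595 nm from anaerobic 96-well mGAM cultures grown for 27 h at 37 °C was blank-subtracted, corrected for background with 20 µM compound solutions in water, and converted to OD with a calibration factor of 5. Fold changes above 1.5 appear as NA, and values are the mean of 2 biological replicates.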

Escherichia coli IAI1 [2] = assay: as above
Method in brief: as §1

[3] = test system: Klebsiella aerogenes DSM 30053; assay: as above
Method in brief: as §1

[4] = test system: Ruminococcus gnavus DSM 108212; assay: as above
Method in brief: as §1

[5] = test system: Klebsiella aerogenes DSM 30053; assay: fold change of Histamine concentration vs plate DMSO controls (fold change (ratio)); higher = more amine produced, active = hit call of the paper (significant change in both replicates, either direction)
Method in brief: (§2)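 Extracts of whole anaerobic mGAM cultures were analysed for amines by LC–triple-quadrupole MS with dynamic MRM and external calibration curves, with drift corrected within batch. Four gut strains were grown at 37 °C for 27 h in 80 µL wells with compounds at 20 µM final, sweeteners at 50 µM final. Each value expresses fold change over plate DMSO controls. The average of 2 biological replicates is shown.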

[6] = test system: Clostridium sporogenes DSM 1664; assay: fold change of Tryptamine concentration vs plate DMSO controls (fold change (ratio)); higher = more amine produced, active = hit call of the paper (significant change in both replicates, either direction)
Method in brief: as §2

[7] = test system: Ruminococcus gnavus DSM 108212; assay: as above
Method in brief: as §2

Escherichia coli IAI1 [8] = assay: fold change of Putrescine concentration vs plate DMSO controls (fold change (ratio)); higher = more amine produced, active = hit call of the paper (significant change in both replicates, either direction)
Method in brief: as §2

[9] = test system: Klebsiella aerogenes DSM 30053; assay: as above
Method in brief: as §2

Escherichia coli IAI1 [10] = assay: fold change of Cadaverine concentration vs plate DMSO controls (fold change (ratio)); higher = more amine produced, active = hit call of the paper (significant change in both replicates, either direction)
Method in brief: as §2

[11] = test system: Klebsiella aerogenes DSM 30053; assay: as above
Method in brief: as §2

[12] = test system: Ruminococcus gnavus DSM 108212; assay: fold change of 2-Phenylethylamine concentration vs plate DMSO controls (fold change (ratio)); higher = more amine produced, active = hit call of the paper (significant change in both replicates, either direction)
Method in brief: as §2

Structure (SMILES)	growth [1]	growth (Escherichia coli IAI1 [2])	growth [3]	growth [4]	fold change of Histamine concentration [5]	fold change of Tryptamine concentration [6]	fold change of Tryptamine concentration [7]	fold change of Putrescine concentration (Escherichia coli IAI1 [8])	fold change of Putrescine concentration [9]	fold change of Cadaverine concentration (Escherichia coli IAI1 [10])	fold change of Cadaverine concentration [11]	fold change of 2-Phenylethylamine concentration [12]
CC(=O)N[C@@H](CC(C)C)C(=O)O [N-Acetyl-L-leucine] (20 µM)	1.1	0.831	0.991	1	0.86 (inactive)	0.964 (inactive)	1.03 (inactive)	0.892 (inactive)	1.01 (inactive)	1.07 (inactive)	1.03 (inactive)	1.04 (inactive)
CC(C)(Sc1cc(C(C)(C)C)c(O)c(C(C)(C)C)c1)Sc1cc(C(C)(C)C)c(O)c(C(C)(C)C)c1 [Probucol] (20 µM)	1.03	1.06	1.03	1.15	0.921 (inactive)	1.02 (inactive)	1.01 (inactive)	1.04 (inactive)	0.983 (inactive)	0.921 (inactive)	1.01 (inactive)	1.01 (inactive)
O=C(O)c1cc(-c2ccc(F)cc2F)ccc1O [Diflunisal] (20 µM)	1.05	0.978	0.985	1.22	1.02 (inactive)	1.01 (inactive)	1.02 (inactive)	1.07 (inactive)	0.988 (inactive)	1.02 (inactive)	0.994 (inactive)	1.1 (inactive)
CC(C)NC[C@@H](O)COc1cccc2ccccc12 [(R) Propranolol hydrochloride] (20 µM)	1.08	0.856	0.86	0.617	1.01 (inactive)	1.04 (inactive)	0.95 (inactive)	0.979 (inactive)	0.993 (inactive)	1.01 (inactive)	0.987 (inactive)	0.945 (inactive)
Cc1cc(C(C)(C)C)c(O)c(C)c1CC1=NCCN1 [Oxymetazoline hydrochloride] (20 µM)	0.934	1.02	0.987	0.978	0.947 (inactive)	1.03 (inactive)	1.01 (inactive)	0.983 (inactive)	0.958 (inactive)	0.968 (inactive)	1.01 (inactive)	0.996 (inactive)
CNS(=O)(=O)Cc1ccc2[nH]cc(CCN(C)C)c2c1 [Sumatriptan succinate] (20 µM)	1.11	0.977	1.21	0.976	0.809 (inactive)	1.05 (inactive)	1.01 (inactive)	0.895 (inactive)	0.992 (inactive)	1.03 (inactive)	1.03 (inactive)	1.06 (inactive)
Clc1ccc(COC(Cn2ccnc2)c2ccc(Cl)cc2Cl)cc1 (stereo not drawn) [Econazole nitrate] (20 µM)	1.35	1.01	1.08	0.481	0.83 (inactive)	0.815 (inactive)	0.357 (active)	1.01 (inactive)	0.963 (inactive)	1.02 (inactive)	1.01 (inactive)	0.404 (active)
Cc1ccc2c(Cl)cc(Cl)c(O)c2n1 [Chlorquinaldol] (20 µM)	0.726	0.915	0.929	0.448	1.12 (inactive)	0.518 (active)	0.33 (active)	1.17 (inactive)	1.03 (inactive)	1.32 (inactive)	0.978 (inactive)	0.332 (inactive)
COc1ccc([C@@H]2Sc3ccccc3N(CCN(C)C)C(=O)[C@@H]2OC(C)=O)cc1 [Diltiazem hydrochloride] (20 µM)	1.13	1.02	0.994	1.01	1.07 (inactive)	1.03 (inactive)	1.01 (inactive)	0.982 (inactive)	1.02 (inactive)	0.985 (inactive)	0.993 (inactive)	0.971 (inactive)
CC(C)OC(=O)CCC/C=C\C[C@@H]1[C@@H](CC[C@@H](O)CCc2ccccc2)[C@H](O)C[C@@H]1O [Latanoprost] (20 µM)	0.975	1	0.984	1.44	1.11 (inactive)	0.828 (inactive)	0.542 (active)	0.928 (inactive)	1.04 (inactive)	0.939 (inactive)	1 (inactive)	0.649 (inactive)
COc1ccc(-c2cc(=O)c3c(O)cc(O[C@@H]4O[C@H](CO[C@@H]5O[C@@H](C)[C@H](O)[C@@H](O)[C@H]5O)[C@@H](O)[C@H](O)[C@H]4O)cc3o2)cc1O [Diosmin] (20 µM)	1.12	0.976	1.01	1.1	0.924 (inactive)	0.985 (inactive)	0.97 (inactive)	0.961 (inactive)	0.992 (inactive)	0.971 (inactive)	1.02 (inactive)	1 (inactive)
Nc1nc(N)nc(-c2cc(Cl)ccc2Cl)n1 [Irsogladine maleate] (20 µM)	1.07	1.02	0.961	1.02	0.989 (inactive)	0.978 (inactive)	0.959 (inactive)	1.04 (inactive)	0.998 (inactive)	1.06 (inactive)	0.997 (inactive)	0.921 (inactive)
CC(=O)OCC(=O)[C@@]1(O)CC[C@H]2[C@@H]3CCC4=CC(=O)C=C[C@]4(C)[C@@]3(Cl)[C@@H](Cl)C[C@@]21C [Dichlorisone acetate] (20 µM)	1.03	1.01	1	0.886	0.984 (inactive)	1.01 (inactive)	1.01 (inactive)	1.05 (inactive)	1.01 (inactive)	1.04 (inactive)	1 (inactive)	0.997 (inactive)
CCN(CC)C(C)CN1c2ccccc2Sc2ccccc21 (stereo not drawn) [Ethopropazine hydrochloride] (20 µM)	1.04	0.975	0.954	0.823	1.01 (inactive)	1.03 (inactive)	0.928 (inactive)	1.05 (inactive)	1 (inactive)	1.04 (inactive)	0.992 (inactive)	0.984 (inactive)
COc1cc2nc(N3CCN(C(=O)C4CCCO4)CC3)nc(N)c2cc1OC (stereo not drawn) [Terazosin hydrochloride] (20 µM)	1.07	1.02	1	0.977	1.08 (inactive)	1.03 (inactive)	0.952 (inactive)	0.936 (inactive)	1.03 (inactive)	1 (inactive)	1.01 (inactive)	0.948 (inactive)
Cc1c(C)c2c(c(C)c1O)CCC(C)(C(=O)O)O2 (stereo not drawn) [Trolox] (20 µM)	0.897	0.987	0.962	0.896	1.13 (inactive)	0.995 (inactive)	1.02 (inactive)	0.926 (inactive)	1.04 (inactive)	0.986 (inactive)	0.984 (inactive)	1.03 (inactive)
CN(C)CCCO[C@@H]1[C@H]2OC(C)(C)O[C@H]2O[C@@H]1[C@H](O)CO [Amiprilose hydrochloride] (20 µM)	1.09	1.03	1.01	1.1	1.07 (inactive)	1.04 (inactive)	1.04 (inactive)	0.973 (inactive)	1.02 (inactive)	0.994 (inactive)	0.992 (inactive)	1.01 (inactive)
NS(=O)(=O)c1cc(C2(O)NC(=O)c3ccccc32)ccc1Cl (stereo not drawn) [Chlorthalidone] (20 µM)	0.955	0.977	1	1.17	1.09 (inactive)	1 (inactive)	1.03 (inactive)	0.992 (inactive)	1.03 (inactive)	0.973 (inactive)	0.983 (inactive)	1.04 (inactive)
CCCNC(=O)NS(=O)(=O)c1ccc(Cl)cc1 [Chlorpropamide] (20 µM)	0.913	1.03	0.983	1.03	1.17 (inactive)	0.956 (inactive)	1.13 (inactive)	0.938 (inactive)	1.03 (inactive)	0.993 (inactive)	1.1 (inactive)	1.31 (active)
O=C(Oc1cccc2cccnc12)c1ccccc1 [Benzoxiquine] (20 µM)	1.09	0.939	1.04	1.13	0.957 (inactive)	1.03 (inactive)	1.03 (inactive)	0.984 (inactive)	1.02 (inactive)	0.995 (inactive)	1.01 (inactive)	1.07 (inactive)
CN/C(=N\CCSCc1nc[nH]c1C)NC#N [Cimetidine] (20 µM)	1.03	1.02	1.07	1.18	0.893 (inactive)	0.981 (inactive)	0.997 (inactive)	1.02 (inactive)	0.979 (inactive)	1.03 (inactive)	1.01 (inactive)	1.01 (inactive)
OCCN1CCN(CCCN2c3ccccc3C=Cc3ccccc32)CC1 [Opipramol dihydrochloride] (20 µM)	1.12	0.948	0.983	0.902	1.03 (inactive)	1.07 (inactive)	1.02 (inactive)	0.888 (inactive)	0.994 (inactive)	1.04 (inactive)	0.98 (inactive)	1.02 (inactive)
Cc1ccc(S(=O)(=O)NC(=O)NN2CC3CCCC3C2)cc1 (stereo not drawn) [Gliclazide] (20 µM)	1.15	1.06	0.986	0.999	1.04 (inactive)	1.06 (inactive)	1.12 (inactive)	0.995 (inactive)	1 (inactive)	0.883 (inactive)	1 (inactive)	1.12 (inactive)
O=C(O)CCCC[C@@H]1SC[C@@H]2NC(=O)N[C@@H]21 [Biotin] (20 µM)	1.02	0.975	0.981	1.12	1.02 (inactive)	0.954 (inactive)	1.03 (inactive)	0.982 (inactive)	1.02 (inactive)	1.01 (inactive)	0.997 (inactive)	1.06 (inactive)
